Data from PubChem BioAssay AID697 (Columbia University Molecular Screening Center, 2007).
Out of some 96,000 compounds screened, about 100 (0.1%) were called active. Shown is part of a subset that was picked to be rich in actives. Unmarked numbers belong to inactive results.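 How the source made its calls: active means activation at 2 µM above a set limit, the mean plus 5 SD (cut at about 37% in these data); inactive means the rest.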

What follows are molecules tested against Tyrosine-protein phosphatase non-receptor type 22 (Homo sapiens) (UniProt Q9Y2R2) (assay: LYP phosphatase activators, primary screen, biochemical, DiFMUP fluorescence, 2 µM (AID 697)). Details: recombinant LYP, at 2 µM, active compounds read high, 0 = plate median, 100 = signal doubled.
Tyrosine-protein phosphatase non-receptor type 22 (Homo sapiens), sequence (Q9Y2R2 whole entry, looked up): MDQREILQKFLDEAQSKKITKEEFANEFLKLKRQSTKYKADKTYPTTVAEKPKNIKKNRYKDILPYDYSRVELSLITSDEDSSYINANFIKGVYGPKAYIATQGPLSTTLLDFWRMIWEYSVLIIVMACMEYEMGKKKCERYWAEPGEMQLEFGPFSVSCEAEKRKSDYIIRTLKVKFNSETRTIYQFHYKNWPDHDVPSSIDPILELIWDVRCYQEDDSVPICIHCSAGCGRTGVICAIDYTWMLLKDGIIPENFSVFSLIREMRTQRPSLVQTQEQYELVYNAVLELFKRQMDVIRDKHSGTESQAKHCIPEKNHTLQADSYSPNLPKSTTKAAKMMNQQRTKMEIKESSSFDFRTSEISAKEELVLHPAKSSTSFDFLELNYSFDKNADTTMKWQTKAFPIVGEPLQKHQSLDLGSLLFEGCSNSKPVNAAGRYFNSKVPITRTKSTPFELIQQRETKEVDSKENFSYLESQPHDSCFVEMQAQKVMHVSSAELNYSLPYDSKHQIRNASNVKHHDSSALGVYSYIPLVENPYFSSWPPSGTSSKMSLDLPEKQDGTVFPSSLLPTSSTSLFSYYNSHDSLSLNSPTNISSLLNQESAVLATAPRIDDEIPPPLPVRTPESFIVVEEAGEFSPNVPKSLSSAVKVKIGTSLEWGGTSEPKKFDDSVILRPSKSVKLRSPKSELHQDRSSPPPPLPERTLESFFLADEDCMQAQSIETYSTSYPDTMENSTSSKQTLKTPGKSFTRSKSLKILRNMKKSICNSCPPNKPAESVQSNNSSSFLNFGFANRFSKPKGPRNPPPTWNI

Going from `COc1cc(C)c(C(C)C)cc1S(=O)(=O)n1ccnc1` to `COc1cc2c(cc1OC)C(C(C)C)=NC(C)(C)C2`, the activation rises from 9.7% to 12.3%.

Compared with `N#CCCn1cnc2ccccc21`, `Cc1cc(Nc2ccccc2)n(CCC#N)n1` is lower in activation: 2% for the first, -4.9% for the second.

Going from `O=C(NC1CCC(O)CC1)c1ccc(S(=O)(=O)NCc2ccco2)cc1` (stereo unspecified) to `Cc1ccc(C(=O)N/C(=C/C=C/c2ccccc2)C(=O)NCc2ccco2)cc1`, the activation falls from 8.1% to -2.3%.

Compared with `CC(=O)N/C(=C/c1ccc(Cl)cc1)C(=O)NCCc1c[nH]c2ccccc12`, `COc1cccc(CNCCc2c[nH]c3ccccc23)c1OCc1ccccc1F` is higher in activation: -3% for the first, 10.4% for the second.

Going from `Cc1nn(Cc2ccccc2)c2c1C(c1ccccc1)C(C#N)=C(N)O2` (stereo unspecified) to `c1ccc(-c2nc(NCc3ccco3)c3ccccc3n2)cc1`, the activation rises from -7.2% to 8%.

First: CC(C)(C)NC(=O)Cn1c(SCC(=O)Nc2nccs2)nc2ccccc21
Second: O=C(CCCn1c(SCC(=O)c2ccccc2)nc2ccccc2c1=O)NCC1CCCO1 (stereo unspecified)
The activation of the first is higher: 8% for the first, -4.2% for the second.

Compared with `COc1ccc(N(CC(=O)NC2CCCCC2)C(=O)CNC(=O)c2ccco2)c(OC)c1`, `O=C(COC(=O)c1ccccc1SCC(=O)NC1CCCCC1)NC1CCCCC1` is lower in activation: 9.4% for the first, -5.6% for the second.

First: COC(=O)C(C)Oc1ccc2c(-c3cccc([N+](=O)[O-])c3)cc(=O)oc2c1 (stereo unspecified)
Second: Cc1onc(-c2ccccc2Cl)c1C(=O)OCC(=O)c1ccccc1
The activation of the first is lower: 0.1% for the first, 13.5% for the second.

First: Cc1ccc(NS(=O)(=O)c2c(C)[nH]c(=O)[nH]c2=O)cc1C
Second: C=CCn1c(Oc2ccc(C(=O)OC)cc2)nc2c1c(=O)n(C)c(=O)n2C
The activation of the first is higher: 0.8% for the first, -3.9% for the second.

Going from `CC(=O)C1=C(C)NC(C)=C(C(C)=O)C1c1cn(-c2ccccc2)nc1-c1cccs1` to `Cc1nc(NC2=NC(C(=O)Nc3ccc(Cl)cc3)CC(=O)N2)nc2ccccc12` (stereo unspecified), the activation rises from -3.9% to -2.8%.

Compared with `COc1cccc2cc(C(=O)N3CCN(C(=O)c4ccccc4)CC3)c(=O)oc12`, `O=C(O)C1CC=CCC1C(=O)Nc1ccccc1C(=O)N1CCN(c2ccccc2)CC1` (stereo unspecified) is lower in activation: 17.4% for the first, -3.2% for the second.

First: CS(=O)(=O)N(CC(=O)N1CCN(Cc2ccccc2)CC1)c1ccc2c(c1)OCCO2
Second: O=C(CCNS(=O)(=O)c1ccccc1C(F)(F)F)NCc1ccc2c(c1)OCO2
The activation of the first is lower: -3.3% for the first, 13.9% for the second.

Compared with `CCOc1ccc(-c2nc(C)sc2CC(=O)O)cc1`, `CCSc1ccccc1C(=O)NCc1ccc(OC)cc1` is lower in activation: 14.3% for the first, -18.7% for the second.

First: Cc1ccc(NC(=O)CN2CCc3ccccc3C2)cc1
Second: O=C(Nc1ccccc1)OCc1cn(-c2ccc(Cl)cc2)nn1
The activation of the first is lower: -4.9% for the first, -1.5% for the second.

First: CC(C)C(=O)NC(NC(=S)NC1CCS(=O)(=O)C1)C(Cl)(Cl)Cl (stereo unspecified)
Second: COC(=O)C1(O)CC(C(C)C)=NN1C(=O)c1ccc(Cl)cc1 (stereo unspecified)
The activation of the first is lower: -11.6% for the first, -5.9% for the second.

First: O=C(Oc1ccccc1C(=S)N1CCCCC1)c1cc([N+](=O)[O-])cc([N+](=O)[O-])c1
Second: CC(C)NC(=O)c1ccccc1S(=O)c1ccccc1C#N (stereo unspecified)
The activation of the first is lower: -4.4% for the first, 4% for the second.

First: c1ccc(-c2nccc(-c3ccc(-n4cnc5ccccc54)cc3)n2)nc1
Second: N#Cc1ccc(Oc2cc(C(F)(F)F)nc(-c3ccccn3)n2)cc1
The activation of the first is lower: -36.4% for the first, -2.8% for the second.

First: Cn1ncc2c(Nc3cccc4ccccc34)ncnc21
Second: Cc1cccc(NC(=O)c2ccc(OCC(=O)NCc3ccccc3)cc2)c1C
The activation of the first is lower: -5% for the first, 6% for the second.

Going from `CCn1c(-c2ccoc2C)n[nH]c1=S` to `CC1=CC(C)(C)NC(=S)N1c1ccccc1`, the activation falls from 7.5% to -7.5%.

Going from `N#Cc1ccccc1CN1C(=O)S/C(=C/c2cccn2-c2cccc(C(=O)O)c2)C1=O` to `O=C(Cc1c(O)c2ccccc2[nH]c1=O)NCc1ccccc1`, the activation rises from -30.2% to 3.6%.

Compared with `O=C1CC(C(F)(F)C(F)(F)C(F)(F)C(F)(F)F)=Nc2ccccc2N1`, `Cc1ccc(N2C(=O)CC(Sc3ncn[nH]3)C2=O)cc1` (stereo unspecified) is lower in activation: 1.9% for the first, -8.7% for the second.

First: CCSc1nnc(-c2cc3c(s2)-c2ccccc2CC3)o1
Second: CN(C)c1ccc(NC(=S)N(CCc2ccccc2)C2CC(=O)N(c3c(Cl)cccc3Cl)C2=O)cc1 (stereo unspecified)
The activation of the first is higher: -3.7% for the first, -8.5% for the second.

`Cc1noc(C)c1C(=O)N1CCOCC1` showed an activation of 33%.

In the case of `N#CCCn1ncc2ccccc21`, the activation is reported as 44.2% (active).
